Only some compounds are listed: those with a hit (about 19% of all), similar ones and a draw of the others.
IL-1B inflam inh: qHTS for Inhibitors of Inflammasome Signaling: IL-1-beta AlphaLISA Primary Screen; 360,000 compounds, 4.7% hits; AID 743279, 2014; activity change, % at 57.5 µM; THP-1 LPS/ATP IL-1B secretion, AlphaLISA, 16 h; active compounds read low; in the data active = activity change below about -50%; inconclusive = mostly about -30% to -49%; note: % is set by controls: 0 for no effect and ±100 for the full control effect
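Secreted IL-1B measured by AlphaLISA bead assay after 16 h compound exposure of THP-1 cells; compounds (final up to 57.5 uM) added 1 h before LPS (250 ng/mL) and ATP (1.25 mM) stimulation; lower signal means less secretion.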
TGFb SMAD3 inh: qHTS for Inhibitors of TGF-b; HepG2 CAGA-GFP TGF-b/SMAD3 reporter, GFP fluorescence, 18 h; TGF-beta stimulated, 500 pg/mL final; 410,000 compounds, 1.2% hits; Potency, µM (series often up to 46.1 µM), without a hit: top-dose activity, negative = inhibition, usual class: inhibitors; note: potency is the fitted concentration of half-maximal effect; % is set by controls: 0 for no effect and ±100 for the full control effect; nearly all actives have a fitted effect of over 65% in size
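Inhibition of TGF-beta-driven CAGA-GFP reporter expression in HEPG2 cells is measured by cellular GFP fluorescence after 18 h stimulation with 500 pg/mL recombinant TGF-beta in 1% FBS medium at 37 degrees C.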
TDP1 cell noCPT: qHTS for Inhibitors of human tyrosyl-DNA phosphodiesterase 1 (TDP1): qHTS in cells in absence of CPT; Potency, µM (highest dose often 46.2 µM), for inactives: at the highest dose activity change, negative = growth inhibition, actives largely listed as inhibitors; DT40 Tdp1-/- hTDP1 cells, no CPT, ATP luminescence, 48 h; 420,000 compounds, 15% hits; note: potency is the fitted concentration of half-maximal effect; % is set by controls: 0 for no effect and ±100 for the full control effect; nearly all actives have a fitted effect of over 55% in size
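Chicken DT40 Tdp1-/- cells complemented with human TDP1, screened without camptothecin (DMSO vehicle only), 400 cells/well. Compounds pin-transferred, cells incubated at 37 °C for at least 48 hr. Growth read as ATP-dependent luminescence (CellTiter-Glo, 30 min at RT).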
S-ASM inh: Inhibitors of Secretory Acid Sphingomyelinase (S-ASM): qHTS; Sphingomyelin phosphodiesterase (Homo sapiens), P17405; placental ASM, HMU-PC fluorogenic substrate, 60 min; Potency, µM (series often up to 57.5 µM), without a hit: top-dose activity change, negative = inhibition, most hits filed as inhibitors; 340,000 compounds, 0.006% hits; AID 504937, 2011; note: potency is the fitted concentration of half-maximal effect
Target sequence (P17405 47-631 limits assumed): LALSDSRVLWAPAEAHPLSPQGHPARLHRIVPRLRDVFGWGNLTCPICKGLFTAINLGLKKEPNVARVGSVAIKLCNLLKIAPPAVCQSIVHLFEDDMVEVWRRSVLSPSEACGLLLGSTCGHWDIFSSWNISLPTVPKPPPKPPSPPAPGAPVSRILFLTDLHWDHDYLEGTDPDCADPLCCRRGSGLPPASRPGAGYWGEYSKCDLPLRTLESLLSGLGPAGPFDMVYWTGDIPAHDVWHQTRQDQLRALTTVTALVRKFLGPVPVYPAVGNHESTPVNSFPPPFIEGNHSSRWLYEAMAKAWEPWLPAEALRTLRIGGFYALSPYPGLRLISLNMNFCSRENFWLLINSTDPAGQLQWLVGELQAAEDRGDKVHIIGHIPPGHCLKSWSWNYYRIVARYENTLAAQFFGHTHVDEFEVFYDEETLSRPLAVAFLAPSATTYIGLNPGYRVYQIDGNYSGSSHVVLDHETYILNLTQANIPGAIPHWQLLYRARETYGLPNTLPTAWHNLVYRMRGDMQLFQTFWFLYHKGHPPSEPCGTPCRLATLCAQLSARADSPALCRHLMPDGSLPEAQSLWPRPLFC
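Human placenta-derived ASM preincubated with compound 10 min at room temperature, then reacted with 9 uM (final) fluorogenic HMU-PC substrate for 60 min at 37 C. Stop solution raises pH to 10; fluorescence read at Ex 386/Em 447 nm.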
TDP1 cell CPT: qHTS for Inhibitors of human tyrosyl-DNA phosphodiesterase 1 (TDP1): qHTS in cells in presence of CPT. AID 686979, 2013. Potency, µM (titrated, usually from 46.2 µM), inactives show at the highest dose activity change, negative = growth inhibition, actives largely listed as inhibitors. chicken DT40 Tdp1-/-;hTDP1 cells + 20 nM CPT, ATP luminescence, 48 h. 420,000 compounds, 12% hits; note: potency is the fitted concentration of half-maximal effect; % is set by controls: 0 for no effect and ±100 for the full control effect; nearly all actives have a fitted effect of over 55% in size
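Chicken DT40 Tdp1-/- cells stably complemented with human TDP1 were seeded at 400 cells/well in medium containing 20 nM camptothecin, exposed to pin-transferred compounds, and grown at 37 °C for at least 48 hr. Viability was read as ATP luminescence.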
HepG2 viability: qHTS for Inhibitors of TGF-b: Cytotox Counterscreen | HepG2 CAGA-GFP viability, ATP luminescence, 18 h | Potency, µM (series often up to 46.1 µM), inactives show at the highest dose activity change, negative = cytotoxicity, usual class: cytotoxic | 410,000 compounds, 0.76% hits | AID 588856, 2011; note: potency is the fitted concentration of half-maximal effect
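HepG2 CAGA-GFP cells (1000/well, DMEM with 1% FBS) received compound, then TGF-beta at 500 pg/mL final, and were incubated 18 hours at 37 degrees C. Viability was read by CellTiter-Glo luminescence. Media-only wells were set as complete cell-killing and DMSO as no toxicity.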
Active calls of the source: *; ? = inconclusive; / = not tested or not shown; [ ] = another dose, or the depositor's remark. Unless noted, calls come from the whole dose curve; as a rule, active = well fitted curve in the direction sought with a large enough effect; inconclusive = small, poorly fitted or top-dose-only effect, or another doubt; inactive = no such curve, though single readings can be large; an effect the other way counts as inactive or inconclusive.

SMILES	IL-1B inflam inh	TGFb SMAD3 inh	TDP1 cell noCPT	S-ASM inh	TDP1 cell CPT	HepG2 viability
Cc1cccn2c(/C=N/OCc3cccc(F)c3)c(-c3ccc(Cl)cc3)nc12	10	-3%	?	-15%	?	8%
N#CC1=C(N)Oc2cc(O)ccc2C1c1cccnc1 (stereo unspecified)	-9	9%	-12%	-2%	-3%	0%
CCC(=O)N1c2ccccc2CC1C(=O)NCCN1CCN(c2cccc(Cl)c2)CC1 (stereo unspecified)	/	-7%	?	/	23µM*	-11%
CCN(C(=O)COC(=O)c1[nH]c(C)c(C(C)=O)c1C)c1c(N)n(Cc2ccccc2)c(=O)[nH]c1=O	0	-10%	-1%	8%	0%	-12%
Cc1cc(N2CCN(c3ccc(F)cc3)CC2)nc2cc(O)ccc12	23	1%	15µM*	66%	23µM*	-28%
Cc1ccccc1NC(=O)Nc1csc2c1CCCC2	/	?	?	/	?	-23%
O=C(/C=C/c1c(F)cccc1Cl)N1CCc2ccccc2C1	-63*	-9%	?	-1%	?	-8%
CC(=O)n1cc(C=O)c2ccccc21	/	44%	-28%	/	11%	0%
CC1(c2ccc(Cl)cc2)NC(=O)N(CC(=O)N2CCc3ccccc32)C1=O (stereo unspecified)	13	-17%	?	-2%	26µM*	-11%
CC1(C(=O)NCCc2ccccc2)Cc2c(-c3cccc(C(N)=O)c3)ccnc2O1 (stereo unspecified)	29	17%	18µM*	/	?	-3%
CC[C@@H](C(=O)n1nc(C)cc1C)[C@H](NS(=O)(=O)c1ccc(C)cc1)c1ccccc1	5	?	21µM*	-2%	?	4%
CC(C)c1ccc(NC2CCCN(C(=O)CCN3CCCC3=O)C2)cc1 (stereo unspecified)	2	?	-2%	-1%	1%	-32%
COc1cc(Cl)c(C)cc1NC(=O)c1c(C)oc2nc(C)nc(N3CCCC3)c12	/	-17%	?	/	?	2%
Cc1ccccc1-c1nc(CS(=O)(=O)CC(=O)NCc2ccco2)c(C)o1	-1	-12%	17%	2%	-17%	-5%
O=C(COc1ccc(Cl)cc1Br)Nc1ccccc1N1CCCC1	-3	-18%	?	-5%	21µM*	-44%
CCOc1ccc(NC(=O)c2c(NCc3cccnc3)sc3c2CCCC3)cc1	/	?	?	/	?	-23%
Cc1ccc(NC(=O)Cc2nc(CN(C)CC(=O)Nc3ccc(C)cc3)cs2)cc1	-15	-18%	1%	4%	-6%	1%
O=C(Nc1cccc(N2CCC(NCc3cnn(-c4ccccc4)n3)CC2)c1)c1cccnc1	/	/	?	/	14%[9.04 µM]	/
COC(=O)c1c(N2C(=O)CC(Sc3ccccc3C(=O)O)C2=O)sc(C)c1C (stereo unspecified)	-8	0%	?	-1%	?	4%
C=CCOC(=O)C1=C[C@@H](c2ccc(C(F)(F)F)cc2)[C@H](CCCO)[C@@H](OCC)O1	6	?	12µM*	-7%	23µM*	-39%
